According to PubChem BioAssay (Tox21):
Results filed as inconclusive are left out. Activity calls are given as the source filed them. Unless noted, the call rests on the fitted dose curve; in most records, active means well fitted curve in the direction sought with a large enough effect in the repeat runs; inconclusive means weak or mixed curves; inactive means no such curve, though single readings can be large; an effect the other way counts as inactive or inconclusive.

Legend:
[1] = qHTS assay to identify small molecule antagonists of the estrogen related receptor (ERR) signaling pathway from Tox21 library - cell viability counter screen (AID 1224834); further: nearly all actives have a fitted effect of over 30% in size; further: potency means the concentration at half of the fitted maximal effect
In short: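 Compounds in DMSO were pinned onto ERR cells that had been incubated for 6 h, and the plates were held at 37 C for 17.5 h. CellTiter-Fluor reagent was then added and fluorescence was measured after 30 min.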

[2] = qHTS assay to identify small molecule antagonists of the constitutive androstane receptor (CAR) signaling pathway - cell viability counter screen (AID 1224837); further: nearly all actives have a fitted effect of over 45% in size; further: potency means the concentration at half of the fitted maximal effect
In short: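 Cells are seeded, rested 4 hr at 37 C/5% CO2, dosed with compound (15-point series) and 50 nM CITCO, incubated a further 23 hr, and then CellTiter-Fluor reagent is added before fluorescence is read. The line is HepG2 with stable hCAR and CYP2B6-2.2kb.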

[3] = qHTS assay to identify small molecule antagonists of the estrogen related receptor signaling pathway with the pleiotropic PPARgamma coactivator (PGC) from Tox21 10K library - cell viability counter screen (AID 1224840; active means well fitted cell-killing curve with a large enough effect in the repeat runs, not every such curve was filed as active; further: nearly all actives have a fitted effect of over 40% in size)
In short: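 Cell viability is measured by CellTiter-Fluor fluorescence in PGC/ERR cells that receive compounds after a 6-hour attachment period and are then incubated 17.5 hours at 37 C.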

[4] = qHTS assay to identify small molecule agonists of the estrogen related receptor signaling pathway with the pleiotropic PPARgamma coactivator (PGC) from Tox21 10K library (AID 1224842); further: nearly all actives have a fitted effect of over 15% in size
In short: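 PGC/ERR reporter cell line, 2,000 cells per well, incubated 6 h at 37 C before 23 nL compound in DMSO was added. After 18 h at 37 C, One-Glo luminescence read following 30 min at room temperature.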

[5] = molecular target: Thyrotropin receptor (Homo sapiens) (UniProt P16473); test: qHTS assay to identify small molecule agonists of the thyroid stimulating hormone receptor (TSHR) signaling pathway (AID 1224843; calls by dose curve; further: nearly all actives have a fitted effect of over 45% in size)
In short: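 Agonist-mode screen: TSHR HEK293 cells received test chemicals for half an hour at room temperature, then HTRF cAMP detection reagents for one hour prior to fluorescence measurement. Each chemical ran as a 15-concentration series, triplicated.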

[6] = qHTS assay to identify small molecule agonists of the hypoxia (HIF-1) signaling pathway - cell viability counter screen (AID 1224844; calls by dose curve; further: nearly all actives have a fitted effect of over 50% in size)
In short: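 Viability counter screen: HRE-bla ME-180 cells plated 5 hrs before compound addition, treated 17 hrs at 37C and 5% CO2, then CellTiter-Glo added after the FRET reporter read; luminescence after 30 min.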

[7] = qHTS assay to identify small molecule agonists of H2AX - cell viability counter screen (AID 1224847; calls by dose curve; further: top concentration of the series differs between compounds; nearly all actives have a fitted effect of over 30% in size)
In short: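 For this counter screen, overnight-attached CHO-K1 cells received test compounds (15 concentrations, 0.76% DMSO final); 3 hr later at 37C, CellTiter-Glo reagent was added and luminescence recorded after 30 min at room temperature.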

[8] = qHTS assay to identify small molecule agonists of the estrogen related receptor (ERR) signaling pathway from Tox21 library (AID 1224849; calls by dose curve; further: nearly all actives have a fitted effect of over 15% in size); settings: ERR reporter cell line, ONE-Glo luciferase, 18 h; at 92.4 µM (top of the series) unless noted
In short: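 Quantitative HTS in agonist format: NTP ERR cell line, compounds transferred in DMSO after 6 h plating, 18 h incubation at 37 C, ONE-Glo luminescence endpoint.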

[9] = qHTS RealTime-Glo MT Cell Viability Assay in HepG2 cells - 24 hour (AID 1224867); further: nearly all actives have a fitted effect of over 50% in size; further: potency means the concentration at half of the fitted maximal effect
In short: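 qHTS, HepG2, 600 cells/well, RealTime-Glo (NanoLuc + prosubstrate) added with cells; 5 h preincubation; DMSO compound addition; 37 C; luminescence at 0/8/16/24/32/40 h.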

[10] = qHTS RealTime-Glo MT Cell Viability Assay in HEK293 cells - 32 hour (AID 1224868); further: nearly all actives have a fitted effect of over 50% in size; further: potency means the concentration at half of the fitted maximal effect
In short: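 Assay medium contained NanoLuc luciferase plus cell-permeant prosubstrate, added with HEK293 cells at 600 cells/well. After 5 h at 37 C/5% CO2 compounds were added; plates stayed at 37 C for 40 h with serial luminescence reads.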

[11] = A CellTox Green Cytotoxicity Assay to monitor cytotoxicity in HEK293 cells - 0 hour (AID 1224869); further: nearly all actives have a fitted effect of over 50% in size; further: potency means the concentration at half of the fitted maximal effect
In short: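 Dead-cell fluorescence measured kinetically: asymmetric cyanine dye, HEK293, 600 cells/well, 5 h settle, 23 nL cpd/DMSO, 37 C, reads 0–40 h every 8 h.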

[12] = qHTS RealTime-Glo MT Cell Viability Assay in HepG2 cells - 40 hour (AID 1224870); further: nearly all actives have a fitted effect of over 50% in size; further: potency means the concentration at half of the fitted maximal effect
In short: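 HepG2 cells (600/well) mixed with RealTime-Glo MT reagent, settled 5 h at 37 C/5% CO2 before compound addition. Nonlytic NanoLuc luminescence from viable-cell prosubstrate reduction read repeatedly during 40 h treatment at 37 C.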

[13] = qHTS assay to identify small molecule agonists of the hypoxia (HIF-1) signaling pathway (AID 1224846; active means well fitted activation curve with a large enough effect in the signal ratio in the repeat runs, not every such curve was filed as active; the % refers to the signal ratio)
In short: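 Agonist mode reporter screen. ME-180 cells stably expressing bla under HRE control received test compounds in DMSO for 17 hrs (37C, 5% CO2), and beta-lactamase activity was then detected with the CCF4-AM FRET substrate.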

[14] = qHTS assay to identify small molecule antagonists of the estrogen related receptor (ERR) signaling pathway from Tox21 library (AID 1224848); further: nearly all actives have a fitted effect of over 50% in size; further: potency means the concentration at half of the fitted maximal effect
In short: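 Quantitative high-throughput format: ERR reporter cells (2,000/well) pre-incubated 6 h, treated 18 h at 37 C with compounds in DMSO alongside positive and negative controls, then read by ONE-Glo luminescence.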

[15] = qHTS assay to identify small molecule agonists of the constitutive androstane receptor (CAR) signaling pathway - cell viability counter screen (AID 1224836); further: nearly all actives have a fitted effect of over 45% in size; further: potency means the concentration at half of the fitted maximal effect
In short: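 Double-stable HepG2 hepatoma cells (hCAR plus CYP2B6-2.2kb) are treated for 23 h at 37 C with test compounds in 15-point concentration series. PK11195 at 0.75 uM final is co-added. Cell viability is quantified by CellTiter-Fluor.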

[16] = molecular target: Nuclear receptor subfamily 1 group I member 3 (Homo sapiens) (UniProt Q14994); test: qHTS assay to identify small molecule agonists of the constitutive androstane receptor (CAR) signaling pathway (AID 1224839);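 further: HepG2 cells stably carrying human CAR and a CYP2B6 luciferase reporter; nearly all actives have a fitted effect of over 15% in size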
In short: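 Readout: firefly luciferase luminescence via ONE-Glo. System: HepG2 double-stable for hCAR and CYP2B6-2.2kb. Conditions: 15-point compound titration, PK11195 at 0.75 uM final, 24 h incubation.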

[17] = molecular target: Nuclear receptor subfamily 1 group I member 3 (Homo sapiens) (UniProt Q14994); test: qHTS assay to identify small molecule antagonists of the constitutive androstane receptor (CAR) signaling pathway (AID 1224838);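 further: HepG2 cells stably expressing hCAR with CYP2B6 luciferase reporter stimulated by CITCO; nearly all actives have a fitted effect of over 40% in size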
In short: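 Luminescence from a CYP2B6-2.2kb promoter reporter in hCAR-expressing HepG2 cells reflects CAR signaling. Cells received compounds at 15 concentrations and 50 nM CITCO (final), then incubated 24 h at 37 C/5% CO2.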

[18] = qHTS assay to identify small molecule antagonists of the estrogen related receptor signaling pathway with the pleiotropic PPARgamma coactivator (PGC) from Tox21 10K library (AID 1224841; call rule not given here; further: potency means the concentration at half of the fitted maximal effect)
In short: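 Cells stably carrying the PGC/ERR reporter, seeded at 2,000 per well, received pin-transferred compounds 6 h post-plating. Exposure lasted 18 h at 37 C. Signal: One-Glo luminescence.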

[19] = qHTS assay to identify small molecule agonists of H2AX (AID 1224845; active means well fitted activation curve with a large enough effect in the signal ratio in the repeat runs, not every such curve was filed as active; the % refers to the signal ratio)
In short: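 Wild-type CHO-K1 cells, plated overnight, exposed 3hr at 37C to 15 concentrations (0.76% DMSO final). Lysed, then HTRF anti-pH2AX (S139) cryptate and anti-H2AX-d2 antibodies, 24 hr room temperature; 665/620 nm emission read.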
On the % scale 0 is the no-effect control and ±100 the full control effect.

Chain of Nuclear receptor subfamily 1 group I member 3 (Homo sapiens) (Q14994 whole entry, looked up): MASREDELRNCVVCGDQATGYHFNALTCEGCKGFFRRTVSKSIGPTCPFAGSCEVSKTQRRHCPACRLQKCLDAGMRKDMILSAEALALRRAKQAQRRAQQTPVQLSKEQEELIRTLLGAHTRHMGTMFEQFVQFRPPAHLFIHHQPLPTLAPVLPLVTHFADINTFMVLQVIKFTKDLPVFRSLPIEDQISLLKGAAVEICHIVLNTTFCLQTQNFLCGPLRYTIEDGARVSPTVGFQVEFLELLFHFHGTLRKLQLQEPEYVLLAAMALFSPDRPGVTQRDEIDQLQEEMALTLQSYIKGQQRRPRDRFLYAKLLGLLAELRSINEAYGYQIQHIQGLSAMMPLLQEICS
Chain of Thyrotropin receptor (Homo sapiens) (P16473 whole entry, looked up): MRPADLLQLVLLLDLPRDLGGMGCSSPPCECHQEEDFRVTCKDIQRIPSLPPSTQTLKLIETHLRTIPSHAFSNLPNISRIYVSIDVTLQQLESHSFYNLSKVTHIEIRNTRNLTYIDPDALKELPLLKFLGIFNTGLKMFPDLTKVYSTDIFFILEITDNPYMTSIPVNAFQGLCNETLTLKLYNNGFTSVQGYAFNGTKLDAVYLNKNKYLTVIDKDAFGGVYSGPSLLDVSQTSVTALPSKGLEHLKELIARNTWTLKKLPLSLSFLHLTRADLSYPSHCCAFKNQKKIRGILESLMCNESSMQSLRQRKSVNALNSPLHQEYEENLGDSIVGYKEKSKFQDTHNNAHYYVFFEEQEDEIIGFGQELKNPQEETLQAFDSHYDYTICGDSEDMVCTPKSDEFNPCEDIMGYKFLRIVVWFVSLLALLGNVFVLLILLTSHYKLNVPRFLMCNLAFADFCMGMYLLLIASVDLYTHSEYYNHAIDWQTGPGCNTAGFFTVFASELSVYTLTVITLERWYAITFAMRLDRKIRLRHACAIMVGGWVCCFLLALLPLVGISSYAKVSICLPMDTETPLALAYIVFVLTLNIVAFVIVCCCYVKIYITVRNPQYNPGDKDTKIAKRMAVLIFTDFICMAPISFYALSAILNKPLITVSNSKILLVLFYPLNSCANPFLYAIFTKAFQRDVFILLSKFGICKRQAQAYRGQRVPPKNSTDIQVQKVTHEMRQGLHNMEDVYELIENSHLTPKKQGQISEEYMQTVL

c1ccc(-c2ccccn2)nc1
inactive: Potency [1] | Potency [2] | Potency [3] | Potency [4] | Potency [5] | Potency [6] | Potency [7] | activity change, positive = activation [8] -20.5% | Potency [9] | Potency [10] | Potency [11] | Potency [12]

NC(=O)C(c1ccccc1)(c1ccccc1)[C@@H]1CCN(CCc2ccc3c(c2)CCO3)C1
active: Potency [11] 21.3 µM
inactive: Potency [1] | Potency [2] | Potency [3] | Potency [5] | Potency [6] | Potency [13] | Potency [7] | Potency [14] | activity change, positive = activation [8] -1.44% [at 42.5 µM] | Potency [9] | Potency [12]

C[N+]1(CC2COC(c3ccccc3)(C3CCCCC3)O2)CCCCC1 (stereo not drawn)
inactive: Potency [1] | Potency [15] | Potency [16] | Potency [3] | Potency [5] | Potency [6] | Potency [13] | Potency [7] | Potency [14] | activity change, positive = activation [8] -8.13% [at 42.5 µM] | Potency [9] | Potency [11]
active: Potency [12] 23.9 µM

Nc1cccc([N+](=O)[O-])c1
inactive: Potency [1] | Potency [2] | Potency [17] | Potency [16] | Potency [3] | Potency [18] | Potency [4] | Potency [19] | Potency [13] | Potency [7] | Potency [14] | activity change, positive = activation [8] -5.85% | Potency [9] | Potency [10] | Potency [11] | Potency [12]

CC(C)C[C@H]1C(=O)N2CCC[C@H]2[C@]2(O)O[C@](NC(=O)[C@@H]3C=C4c5cccc6[nH]c(Br)c(c56)C[C@H]4N(C)C3)(C(C)C)C(=O)N12
active: Potency [1] 18.4 µM | Potency [18] 16.4 µM | Potency [14] 14.6 µM | Potency [9] 13.2 µM | Potency [12] 14.8 µM
inactive: Potency [17] | Potency [5] | Potency [6] | Potency [19] | Potency [7] | activity change, positive = activation [8] -64.1% [at 42.5 µM] | Potency [11]

CC(=O)[O][Al]
inactive: Potency [1] | Potency [2] | Potency [3] | Potency [18] | Potency [4] | Potency [19] | Potency [13] | Potency [7] | Potency [14] | activity change, positive = activation [8] 0.0434% | Potency [9] | Potency [10] | Potency [11] | Potency [12]

O=S(=O)(Oc1ccc(Cl)cc1)c1ccccc1
inactive: Potency [1] | Potency [15] | Potency [3] | Potency [18] | Potency [5] | Potency [6] | Potency [19] | Potency [13] | Potency [14] | activity change, positive = activation [8] -14.7% | Potency [9] | Potency [11] | Potency [12]

OC(C#CCN1CCCC1)(c1ccccc1)c1ccccc1
inactive: Potency [1] | Potency [15] | Potency [2] | Potency [3] | Potency [18] | Potency [5] | Potency [6] | Potency [19] | Potency [13] | Potency [7] | Potency [14] | activity change, positive = activation [8] -10.1% [at 42.5 µM] | Potency [9] | Potency [10] | Potency [11] | Potency [12]

C/C=C(/C(=C/C)c1ccc(OC(C)=O)cc1)c1ccc(OC(C)=O)cc1
inactive: Potency [1] | Potency [15] | Potency [5] | Potency [6] | Potency [7] | Potency [9] | Potency [10] | Potency [11] | Potency [12]

CCO[C@H](Cc1ccc(OCCc2ccc(OS(C)(=O)=O)cc2)cc1)C(=O)O
inactive: Potency [1] | Potency [2] | Potency [17] | Potency [16] | Potency [3] | Potency [6] | Potency [19] | Potency [13] | Potency [7] | Potency [9] | Potency [10] | Potency [11] | Potency [12]

Cc1cccc(C)c1OCC(=O)N[C@@H](Cc1ccccc1)[C@@H](O)C[C@H](Cc1ccccc1)NC(=O)[C@H](C(C)C)N1CCCNC1=O
active: Potency [1] 21.1 µM | Potency [15] 18.8 µM | Potency [2] 13.3 µM | Potency [18] 13.3 µM | Potency [14] 23.7 µM | Potency [10] 23.9 µM
inactive: Potency [4] | Potency [5] | Potency [13] | activity change, positive = activation [8] -59.8% [at 42.5 µM] | Potency [9] | Potency [11] | Potency [12]

CC(C)O.CC(C)O.CCOC(=O)/C=C(\C)O.CCOC(=O)/C=C(\C)O.[Ti]
inactive: Potency [1] | Potency [15] | Potency [2] | Potency [3] | Potency [5] | Potency [6] | Potency [19] | Potency [13] | Potency [7] | Potency [9] | Potency [10] | Potency [11] | Potency [12]

CCOCC(O)COc1ccc(NC(=O)CC[S+](C)C)cc1 (stereo not drawn)
inactive: Potency [1] | Potency [15] | Potency [2] | Potency [17] | Potency [5] | Potency [19] | Potency [13] | Potency [7] | Potency [9] | Potency [10] | Potency [11] | Potency [12]

O=C(Cl)c1cc(C(=O)Cl)cc(C(=O)Cl)c1
active: Potency [10] 49 µM
inactive: Potency [1] | Potency [15] | Potency [2] | Potency [3] | Potency [5] | Potency [19] | Potency [7] | Potency [11]

C=CC(=O)OCCOc1ccccc1
inactive: Potency [1]
